# Measurements from PubChem BioAssay AID1159580 (chemical genetic matrix, 2015).
# The campaign covered roughly 5,500 compounds. About 2,000 (36%) were called active. About 18% were inconclusive and are not listed. Some of the results follow. A number with no mark means an inactive call. Cut-off read from the data, not from the text of the source: active = normalized growth mostly below about 0.91 (no sharp cut-off); inconclusive = no clear call, values can overlap the other calls; inactive = mostly above about 0.92.
# Experiment: chemical genetic growth profiling, strain panel (AID 1159580);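 note: tested at 20 µM; growth read once vehicle control cultures reached saturation at 30 °C; 1 = growth at the plate median or of vehicle wells; lower values mean less growth of the strain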
# Details: S. cerevisiae deletion strains, growth OD
# [1] = locus YHR030C, strain SLT2, active compounds read low
# [2] = locus YHR079C, strain IRE1, active compounds read low
# [3] = locus YJL095W, strain BCK1, active compounds read low
# [4] = locus YJR066W, strain TOR1, active compounds read low
# [5] = locus YLR113W, strain HOG1, active compounds read low
# [6] = locus YNL183C, strain NPR1, active compounds read low
# [7] = locus YOR231W, strain MKK1, active compounds read low
# [8] = locus YPL256C, strain CLN2, active compounds read low
# [9] = locus YDL101C, strain DUN1, active compounds read low
structure (smiles),measurement,setting,value
CC(c1cc2ccccc2s1)N(O)C(N)=O (configuration not stated),normalized growth,[1],1.01
same,normalized growth,[2],0.964
same,normalized growth,[3],0.981
same,normalized growth,[4],0.941
same,normalized growth,[5],0.944
same,normalized growth,[6],0.892
same,normalized growth,[7],0.967
same,normalized growth,[8],0.976
O=C(O)C1c2ccccc2C(=O)N(Cc2ccc3c(c2)OCO3)C1c1cccnc1 (configuration not stated),normalized growth,"locus YAL013W, strain DEP1, active compounds read low",1.02
same,normalized growth,"locus YBR229C, strain ROT2, active compounds read low",1.01
same,normalized growth,"locus YCL061C, strain MRC1, active compounds read low",0.994
same,normalized growth,[9],1.01
same,normalized growth,"locus YDL134C, strain PPH21, active compounds read low",0.993
same,normalized growth,"locus YDR150W, strain NUM1, active compounds read low",0.978
same,normalized growth,"locus YEL061C, strain CIN8, active compounds read low",1.04
same,normalized growth,"locus YGR078C, strain PAC10, active compounds read low",1.04
same,normalized growth,[1],1.05
same,normalized growth,"locus YHR087W, strain rtc3, active compounds read low",1.01
same,normalized growth,"locus YJR043C, strain POL32, active compounds read low",0.996
same,normalized growth,"locus YJR075W, strain HOC1, active compounds read low",1.03
same,normalized growth,"locus YKL190W, strain CNB1, active compounds read low",0.989
same,normalized growth,"locus YLR039C, strain RIC1, active compounds read low",1.01
same,normalized growth,"locus YLR058C, strain SHM2 (second series), active compounds read low",0.997
same,normalized growth,"locus YLR085C, strain ARP6, active compounds read low",1.02
same,normalized growth,"locus YLR262C, strain YPT6, active compounds read low",0.971
same,normalized growth,"locus YML094W, strain GIM5, active compounds read low",1.04
same,normalized growth,"locus YMR219W, strain ESC1, active compounds read low",1
same,normalized growth,"locus YMR263W, strain SAP30, active compounds read low",1
same,normalized growth,"locus YNL128W, strain TEP1, active compounds read low",0.993
same,normalized growth,"locus YNL153C, strain GIM3, active compounds read low",1.01
same,normalized growth,"locus YNL298W, strain CLA4 (second series), active compounds read low",1.04
same,normalized growth,"locus YNL322C, strain KRE1, active compounds read low",1.02
same,normalized growth,"locus YNR030W, strain Alg12, active compounds read low",1
same,normalized growth,"locus YPL055C, strain LGE1, active compounds read low",1.03
same,normalized growth,"locus YPL241C, strain CIN2, active compounds read low",0.971
same,normalized growth,"locus YPR135W, strain CTF4, active compounds read low",0.982
O=C(NCc1ccc2c(c1)OCO2)c1cc2ccccc2s1,normalized growth,"locus YAR019C, strain CDC15, active compounds read low",0.858 (active)
same,normalized growth,"locus YBL105C, strain PKC1, active compounds read low",0.867 (active)
same,normalized growth,"locus YBR135W, strain CKS1, active compounds read low",0.87 (active)
same,normalized growth,"locus YBR136W, strain MEC1, active compounds read low",0.866 (active)
same,normalized growth,"locus YBR160W, strain CDC28, active compounds read low",0.873 (active)
same,normalized growth,"locus YDL017W, strain CDC7, active compounds read low",0.877 (active)
same,normalized growth,"locus YDL028C, strain MPS1, active compounds read low",0.9
same,normalized growth,[9],0.912
same,normalized growth,"locus YDL108W, strain KIN28, active compounds read low",0.888 (active)
same,normalized growth,"locus YDL132W, strain cdc53, active compounds read low",0.851 (active)
same,normalized growth,"locus YDL214C, strain PRR2, active compounds read low",0.58 (active)
same,normalized growth,"locus YDR052C, strain DBF4, active compounds read low",0.933
same,normalized growth,"locus YDR054C, strain cdc34, active compounds read low",0.648 (active)
same,normalized growth,"locus YDR226W, strain ADK1, active compounds read low",0.874 (active)
same,normalized growth,"locus YDR477W, strain SNF1, active compounds read low",0.422 (active)
same,normalized growth,"locus YER123W, strain YCK3, active compounds read low",0.396 (active)
same,normalized growth,"locus YER133W, strain GLC7, active compounds read low",0.298 (active)
same,normalized growth,"locus YFL009W, strain cdc4, active compounds read low",0.858 (active)
same,normalized growth,"locus YFL029C, strain CAK1, active compounds read low",0.852 (active)
same,normalized growth,"locus YFR003C, strain YPI1, active compounds read low",0.872 (active)
same,normalized growth,"locus YFR019W, strain FAB1, active compounds read low",0.625 (active)
same,normalized growth,"locus YFR028C, strain CDC14, active compounds read low",0.864 (active)
same,normalized growth,"locus YGR040W, strain KSS1, active compounds read low",0.459 (active)
same,normalized growth,"locus YGR052W, strain FMP48, active compounds read low",0.406 (active)
same,normalized growth,"locus YGR092W, strain DBF2, active compounds read low",0.3 (active)
same,normalized growth,[1],0.14 (active)
same,normalized growth,[2],0.178 (active)
same,normalized growth,"locus YHR082C, strain KSP1, active compounds read low",0.571 (active)
same,normalized growth,"locus YHR205W, strain SCH9, active compounds read low",0.678
same,normalized growth,"locus YIL147C, strain SLN1, active compounds read low",0.871 (active)
same,normalized growth,[3],0.144 (active)
same,normalized growth,"locus YJL128C, strain PBS2, active compounds read low",0.854
same,normalized growth,"locus YJL157C, strain FAR1, active compounds read low",0.622 (active)
same,normalized growth,"locus YJR016C, strain ILV3, active compounds read low",0.87 (active)
same,normalized growth,"locus YJR066W, strain TOR1 (second series), active compounds read low",0.155 (active)
same,normalized growth,[4],0.432 (active)
same,normalized growth,"locus YKL048C, strain ELM1, active compounds read low",0.443 (active)
same,normalized growth,"locus YKL067W, strain YNK1, active compounds read low",0.675 (active)
same,normalized growth,"locus YKL101W, strain HSL1, active compounds read low",0.573 (active)
same,normalized growth,"locus YKL193C, strain SDS22, active compounds read low",0.882 (active)
same,normalized growth,"locus YKL203C, strain TOR2, active compounds read low",0.258 (active)
same,normalized growth,[5],0.626 (active)
same,normalized growth,"locus YLR133W, strain CKI1, active compounds read low",0.675 (active)
same,normalized growth,"locus YLR403W, strain SFP1, active compounds read low",0.583 (active)
same,normalized growth,"locus YML070W, strain DAK1, active compounds read low",0.54 (active)
same,normalized growth,"locus YMR001C, strain CDC5, active compounds read low",0.837 (active)
same,normalized growth,"locus YMR205C, strain PFK2 (second series), active compounds read low",0.692 (active)
same,normalized growth,"locus YMR277W, strain FCP1, active compounds read low",0.829 (active)
same,normalized growth,"locus YNL006W, strain LST8, active compounds read low",0.849 (active)
same,normalized growth,"locus YNL020C, strain ARK1, active compounds read low",0.663 (active)
same,normalized growth,"locus YNL161W, strain CBK1, active compounds read low",0.868 (active)
same,normalized growth,[6],0.322 (active)
same,normalized growth,"locus YNL207W, strain RIO2, active compounds read low",0.822 (active)
same,normalized growth,"locus YNL222W, strain SSU72, active compounds read low",0.853 (active)
same,normalized growth,"locus YNL307C, strain MCK1 (second series), active compounds read low",0.205 (active)
same,normalized growth,"locus YOL078W, strain AVO1, active compounds read low",0.842 (active)
same,normalized growth,"locus YOL136C, strain PFK27, active compounds read low",0.429 (active)
same,normalized growth,"locus YOR061W, strain CKA2, active compounds read low",0.589 (active)
same,normalized growth,"locus YOR119C, strain RIO1, active compounds read low",0.273 (active)
same,normalized growth,[7],0.369 (active)
same,normalized growth,"locus YOR329C, strain SCD5, active compounds read low",0.856 (active)
same,normalized growth,"locus YPL031C, strain PHO85, active compounds read low",0.392 (active)
same,normalized growth,"locus YPL153C, strain RAD53, active compounds read low",0.224 (active)
same,normalized growth,"locus YPL204W, strain HRR25, active compounds read low",0.3 (active)
same,normalized growth,"locus YPL209C, strain IPL1, active compounds read low",0.868 (active)
same,normalized growth,[8],0.558 (active)
same,normalized growth,"locus YPR025C, strain CCL1, active compounds read low",0.863 (active)
same,normalized growth,"locus YPR106W, strain ISR1, active compounds read low",0.882 (active)
same,normalized growth,"locus YPR111W, strain DBF20, active compounds read low",0.868 (active)
same,normalized growth,"strain NNK1, active compounds read low",0.835 (active)
same,normalized growth,"strain TSCII, active compounds read low",0.799 (active)
